Source: PubChem BioAssay
Calls of active or inactive are those of the source.

Assay: growth effects on S. cerevisiae YJM789 – YJM789 clinical isolate, OD600, 24 h, basal, primary screen (AID 1089);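 note: growth of clinical yeast isolate S. cerevisiae YJM 789 seeded 1000 cells per well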
Conditions: higher = more signal, called active from +8 up or from −8 down
Note: test concentration not given here.

**Q.** With COC(=O)[C@@]1(Cc2ccc(F)cc2)[C@H]2c3cc(C(=O)N(C)C)n(Cc4c(CO)[nH]cc(C)c4=O)c3C[C@H]2CN1C(=O)c1ccccc1 as the compound, how does the z-score read?
**A.** 0.342 (inactive)

**Q.** For CN(C)C(=O)[C@]1(CCS(=O)(=O)c2ccccc2)N=C(c2ccc(OCCCO)cc2)O[C@@H]1c1ccccc1, which z-score is on record?
**A.** -0.897 (inactive)

**Q.** For CC(C)OC(=O)CC(=O)CC(O)c1ccc([N+](=O)[O-])cc1 (configuration not stated), which z-score is on record?
**A.** -0.0857 (inactive)

**Q.** With CCN(CC)c1ccc(N2CC=CC34O[C@@H]5/C=C\CCC(C)OC(=O)C5[C@H]3C(=O)N(C(C)CO)[C@@H]4C2=O)cc1 (some centres not stated) as the compound, how does the z-score read?
**A.** 0.217 (inactive)

**Q.** Which z-score does the source give for Cc1ccc(C(C)CC(O)C2C=CC3C(=O)N(c4ccccc4)C(=O)C3N2Nc2ccc(C#N)cc2)o1 (configuration not stated) here?
**A.** -26 (active)

**Q.** With Cc1ccc(F)cc1S(=O)(=O)N[C@@H]1CCN(Cc2cccc3[nH]ccc23)C1 as the compound, how does the z-score read?
**A.** 0.84 (inactive)

**Q.** Which z-score does the source give for O=C1C2C=CC(C(O)c3ccco3)N(Nc3ccccc3)C2C(=O)N1c1ccccc1 (configuration not stated) here?
**A.** 0.928 (inactive)

**Q.** With CCOC(=O)C1=CCC(c2ccco2)N(S(=O)(=O)c2ccc(C)cc2)C1 (configuration not stated) as the compound, how does the z-score read?
**A.** -0.949 (inactive)

**Q.** With O=C(NCCN1CCOCC1)[C@@H]1c2ccccc2C(=O)N(Cc2ccccc2)[C@H]1c1ccc(CO)cc1 as the compound, how does the z-score read?
**A.** -0.0009 (inactive)

**Q.** Which z-score does the source give for CCOC(=O)C1=C[C@@H](c2ccccc2)N(S(=O)(=O)c2ccc(C)cc2)[C@H]1c1ccccc1 here?
**A.** -1.27 (inactive)

**Q.** With COCCOC(=O)N1C(=O)[C@@]2(c3cc(C#Cc4ccc(OC)cc4)ccc31)[C@H](c1ccc(OCCO)cc1)N1[C@H](c3ccccc3)[C@H](c3ccccc3)OC(=O)[C@H]1[C@@H]2C(=O)Nc1nc2ccccc2s1 as the compound, how does the z-score read?
**A.** 1.77 (inactive)

**Q.** With [N-]=[N+]=Nc1ccccc1C[C@]1(C(=O)O)N=C(c2ccc(OCCCO)cc2)O[C@H]1c1ccccc1N=[N+]=[N-] as the compound, how does the z-score read?
**A.** -0.228 (inactive)

**Q.** Which z-score does the source give for CC=CC(O)C1C=CC2C(=O)NC(=O)C2N1Nc1ccccn1 (configuration not stated) here?
**A.** 0.43 (inactive)

**Q.** Which z-score does the source give for CCOC(=O)C1=C[C@@H](C(C)(C)C)N(S(=O)(=O)c2ccc(C)cc2)[C@H]1c1ccccc1 here?
**A.** 0.826 (inactive)

**Q.** Which z-score does the source give for COC(=O)[C@@]1(Cc2ccc(F)cc2)[C@H]2c3cc(C(=O)N4CCCC4)n(CC4CC4)c3C[C@H]2CN1C(=O)c1ccccc1 here?
**A.** -0.223 (inactive)

**Q.** For CO[C@H]1O[C@H](CO)[C@@H](OC(=O)Nc2ccc(C#N)cc2)[C@@H]2OC(=O)[C@H](Cc3cccc(Br)c3)C/C=C/C[C@@H](Cc3cccc(Br)c3)C(=O)O[C@@H]12, which z-score is on record?
**A.** 0.471 (inactive)

**Q.** Which z-score does the source give for COC(=O)[C@@]1(Cc2ccccc2)[C@H]2c3cc(C(=O)N(C)C)n(CCn4cc([N+](=O)[O-])nc4C)c3C[C@H]2CN1C(=O)c1ccccc1 here?
**A.** -1.54 (inactive)

**Q.** Which z-score does the source give for Cc1ccc(N2C(=O)c3ccccc3[C@](C)(C(=O)NCc3ccccc3)[C@@H]2c2ccc(CO)cc2)nc1 here?
**A.** 0.34 (inactive)

**Q.** For COC(=O)[C@@]1(Cc2ccc(F)cc2)[C@H]2c3cc(C(=O)N4CCCC4)n(C)c3C[C@H]2CN1C(=O)c1ccccc1, which z-score is on record?
**A.** -0.42 (inactive)

**Q.** With CC(C)C(=C=CC[C@@H](O)c1cccc(OCCO)c1)C[C@@H](O)c1ccccn1 as the compound, how does the z-score read?
**A.** -0.282 (inactive)

**Q.** Which z-score does the source give for O=C(O)[C@H]1C[C@H]2C(=O)N[C@@H](Cc3ccccc3)C(=O)N2[C@H]1c1cccc(OCCO)c1 here?
**A.** 0.893 (inactive)

**Q.** With COc1ccc([Si](C)(C)[C@@H]2[C@@H](CC(=O)N3Cc4ccccc4C[C@H]3CO)O[C@]3(C(=O)N(Cc4ccc(N5CCC5=O)cc4)c4ccccc43)[C@H]2C)cc1 as the compound, how does the z-score read?
**A.** 0.68 (inactive)

**Q.** Which z-score does the source give for Cc1ccc([C@H]2C(C(=O)O)=C[C@@H](C(C)(C)C)N2S(=O)(=O)c2ccc(C)cc2)cc1 here?
**A.** -0.225 (inactive)

**Q.** For CN1C(=O)[C@@]2(Cc3ccccc3)N=C(c3ccc(OCCCO)cc3)O[C@H]2c2ccccc21, which z-score is on record?
**A.** -1.28 (inactive)

**Q.** With COCCCNC(=O)[C@@]1(Sc2ccc(C)cc2)CC(=O)N(C(C)C)[C@@H]1c1ccc(CO)cc1I as the compound, how does the z-score read?
**A.** -0.436 (inactive)

**Q.** Which z-score does the source give for CC(C)C(=C=CC[C@@H](O)c1cccc(OCCO)c1)C[C@@H](O)COCc1ccccc1 here?
**A.** -0.978 (inactive)

**Q.** Which z-score does the source give for COC(=O)[C@@]1(Cc2ccccc2)[C@H]2c3cc(C(=O)N4CCCC4)n(CCSCCO)c3C[C@H]2CN1C(=O)c1ccccc1 here?
**A.** 0.118 (inactive)

**Q.** With CCOC(=O)C1=C[C@@H](C(C)(C)C)N(S(=O)(=O)c2ccc(C)cc2)[C@H]1c1cccc(Cl)c1 as the compound, how does the z-score read?
**A.** 1.74 (inactive)

**Q.** With C=C[C@H](C)[C@H](OC(=O)Nc1ccc(OC)cc1)c1ccc(OCCO)cc1 as the compound, how does the z-score read?
**A.** 0.164 (inactive)

**Q.** Which z-score does the source give for C[C@]1(C(=O)O)c2ccccc2C(=O)N(Cc2ccc(OC(F)(F)F)cc2)[C@H]1c1ccc(CO)cc1 here?
**A.** -0.691 (inactive)

Assay: S. pombe growth modifiers, basal conditions – strain 972, OD600, 24 h, no modulator, primary screen (AID 1090);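 note: basal condition with compound alone and no growth modifier present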
Conditions: S. pombe 972 growth, higher = more signal, called active from +8 up or from −8 down

**Q.** Which z-score does the source give for COc1cc(NN2C(C(O)c3ccc(I)cc3)C=CC3C(=O)N(c4ccccc4)C(=O)C32)cc(OC)c1OC (configuration not stated) here?
**A.** -0.229 (inactive)

**Q.** For CN(C)CCCC[C@@H]1NC(=O)[C@@H]2C[C@H](C(=O)O)[C@H](c3cccc(OCCO)c3)N2C1=O, which z-score is on record?
**A.** -0.595 (inactive)

**Q.** With CN1C(=O)C2C=CC(C(O)c3cc(C(F)(F)F)cc(C(F)(F)F)c3)N(Nc3ccccc3)C2C1=O (configuration not stated) as the compound, how does the z-score read?
**A.** -0.714 (inactive)

**Q.** With C=C(/C(=C/C[C@H](OC(=O)c1ccncc1)c1ccccc1OCCO)c1cnc2ccccc2c1)C(C)C as the compound, how does the z-score read?
**A.** -0.555 (inactive)

**Q.** With COC(=O)[C@@]1(Cc2ccccc2CN=[N+]=[N-])N=C(c2ccc(OCCCO)cc2)O[C@H]1c1ccccc1 as the compound, how does the z-score read?
**A.** -2.11 (inactive)

**Q.** Which z-score does the source give for C=CCC(OC(C)=O)[C@@H]1[C@@H](N(Cc2cccc3ccccc23)C(=O)c2ccc(-c3ccccc3)cc2)c2cc(OCCCO)ccc2N1C(=O)c1ccc(-c2ccccc2)cc1 (some centres not stated) here?
**A.** -0.0057 (inactive)

**Q.** Which z-score does the source give for COC(=O)[C@@]1(Cc2ccc(F)cc2)[C@H]2c3cc(C(=O)N(C)C)n(Cc4c(CO)[nH]cc(C)c4=O)c3C[C@H]2CN1C(=O)c1ccccc1 here?
**A.** -0.392 (inactive)

**Q.** With CN(C)C(=O)[C@]1(CCS(=O)(=O)c2ccccc2)N=C(c2ccc(OCCCO)cc2)O[C@@H]1c1ccccc1 as the compound, how does the z-score read?
**A.** -0.804 (inactive)

**Q.** With CC(C)OC(=O)CC(=O)CC(O)c1ccc([N+](=O)[O-])cc1 (configuration not stated) as the compound, how does the z-score read?
**A.** -0.26 (inactive)

**Q.** For CCN(CC)c1ccc(N2CC=CC34O[C@@H]5/C=C\CCC(C)OC(=O)C5[C@H]3C(=O)N(C(C)CO)[C@@H]4C2=O)cc1 (some centres not stated), which z-score is on record?
**A.** -1.41 (inactive)

**Q.** With Cc1ccc(C(C)CC(O)C2C=CC3C(=O)N(c4ccccc4)C(=O)C3N2Nc2ccc(C#N)cc2)o1 (configuration not stated) as the compound, how does the z-score read?
**A.** -16.8 (active)

**Q.** With Cc1ccc(F)cc1S(=O)(=O)N[C@@H]1CCN(Cc2cccc3[nH]ccc23)C1 as the compound, how does the z-score read?
**A.** -1.02 (inactive)

**Q.** Which z-score does the source give for O=C1C2C=CC(C(O)c3ccco3)N(Nc3ccccc3)C2C(=O)N1c1ccccc1 (configuration not stated) here?
**A.** 0.0851 (inactive)

**Q.** Which z-score does the source give for CCOC(=O)C1=CCC(c2ccco2)N(S(=O)(=O)c2ccc(C)cc2)C1 (configuration not stated) here?
**A.** -0.0107 (inactive)

**Q.** Which z-score does the source give for O=C(NCCN1CCOCC1)[C@@H]1c2ccccc2C(=O)N(Cc2ccccc2)[C@H]1c1ccc(CO)cc1 here?
**A.** 0.253 (inactive)

**Q.** Which z-score does the source give for CCOC(=O)C1=C[C@@H](c2ccccc2)N(S(=O)(=O)c2ccc(C)cc2)[C@H]1c1ccccc1 here?
**A.** 0.517 (inactive)

**Q.** For COCCOC(=O)N1C(=O)[C@@]2(c3cc(C#Cc4ccc(OC)cc4)ccc31)[C@H](c1ccc(OCCO)cc1)N1[C@H](c3ccccc3)[C@H](c3ccccc3)OC(=O)[C@H]1[C@@H]2C(=O)Nc1nc2ccccc2s1, which z-score is on record?
**A.** 1.43 (inactive)

**Q.** With [N-]=[N+]=Nc1ccccc1C[C@]1(C(=O)O)N=C(c2ccc(OCCCO)cc2)O[C@H]1c1ccccc1N=[N+]=[N-] as the compound, how does the z-score read?
**A.** -0.896 (inactive)

**Q.** Which z-score does the source give for CC=CC(O)C1C=CC2C(=O)NC(=O)C2N1Nc1ccccn1 (configuration not stated) here?
**A.** 1.99 (inactive)

**Q.** Which z-score does the source give for CCOC(=O)C1=C[C@@H](C(C)(C)C)N(S(=O)(=O)c2ccc(C)cc2)[C@H]1c1ccccc1 here?
**A.** 1.27 (inactive)

**Q.** With COC(=O)[C@@]1(Cc2ccc(F)cc2)[C@H]2c3cc(C(=O)N4CCCC4)n(CC4CC4)c3C[C@H]2CN1C(=O)c1ccccc1 as the compound, how does the z-score read?
**A.** 0.64 (inactive)

**Q.** With CO[C@H]1O[C@H](CO)[C@@H](OC(=O)Nc2ccc(C#N)cc2)[C@@H]2OC(=O)[C@H](Cc3cccc(Br)c3)C/C=C/C[C@@H](Cc3cccc(Br)c3)C(=O)O[C@@H]12 as the compound, how does the z-score read?
**A.** 0.0261 (inactive)

**Q.** With COC(=O)[C@@]1(Cc2ccccc2)[C@H]2c3cc(C(=O)N(C)C)n(CCn4cc([N+](=O)[O-])nc4C)c3C[C@H]2CN1C(=O)c1ccccc1 as the compound, how does the z-score read?
**A.** 0.69 (inactive)

**Q.** For Cc1ccc(N2C(=O)c3ccccc3[C@](C)(C(=O)NCc3ccccc3)[C@@H]2c2ccc(CO)cc2)nc1, which z-score is on record?
**A.** -0.72 (inactive)

**Q.** Which z-score does the source give for COC(=O)[C@@]1(Cc2ccc(F)cc2)[C@H]2c3cc(C(=O)N4CCCC4)n(C)c3C[C@H]2CN1C(=O)c1ccccc1 here?
**A.** 0.252 (inactive)

**Q.** For CC(C)C(=C=CC[C@@H](O)c1cccc(OCCO)c1)C[C@@H](O)c1ccccn1, which z-score is on record?
**A.** -0.361 (inactive)

**Q.** With O=C(O)[C@H]1C[C@H]2C(=O)N[C@@H](Cc3ccccc3)C(=O)N2[C@H]1c1cccc(OCCO)c1 as the compound, how does the z-score read?
**A.** -1.11 (inactive)

**Q.** For COc1ccc([Si](C)(C)[C@@H]2[C@@H](CC(=O)N3Cc4ccccc4C[C@H]3CO)O[C@]3(C(=O)N(Cc4ccc(N5CCC5=O)cc4)c4ccccc43)[C@H]2C)cc1, which z-score is on record?
**A.** 1.02 (inactive)

**Q.** With Cc1ccc([C@H]2C(C(=O)O)=C[C@@H](C(C)(C)C)N2S(=O)(=O)c2ccc(C)cc2)cc1 as the compound, how does the z-score read?
**A.** 0.289 (inactive)

**Q.** With CN1C(=O)[C@@]2(Cc3ccccc3)N=C(c3ccc(OCCCO)cc3)O[C@H]2c2ccccc21 as the compound, how does the z-score read?
**A.** -4.11 (inactive)

**Q.** For COCCCNC(=O)[C@@]1(Sc2ccc(C)cc2)CC(=O)N(C(C)C)[C@@H]1c1ccc(CO)cc1I, which z-score is on record?
**A.** -2.98 (inactive)

**Q.** With CC(C)C(=C=CC[C@@H](O)c1cccc(OCCO)c1)C[C@@H](O)COCc1ccccc1 as the compound, how does the z-score read?
**A.** -1.55 (inactive)
